An excerpt weighted towards active compounds, which were near 1% of everything screened.
Fh CTSL1 inh: blocks F. hepatica cathepsin L1 in PFM18AAP counter-screen; recombinant F. hepatica cathepsin L1, Z-Leu-Arg-MCA fluorescence; inhibition, % at 5.96 µM; 300,000 compounds, 0.49% hits; AID 1906;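 active = inhibition above the mean of all tested compounds plus 3 SD, set per screening campaign, cut at about 17% in these data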;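 also: 0% = plate median of test compound wells and 100% = 1 µM Z-Phe-Ala-diazomethylketone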
V-ATPase pH: regulators of yeast V-ATPase proton transport. S. cerevisiae, pHLuorin cytosolic pH fluorescence. response, % at 10 µM. 350,000 compounds, 0.37% hits. AID 504577; in the data active = response mostly above about 7.3%, no sharp cut-off; inactive = mostly below about 5.4%; also: actives read high
iPSC survival up: enhancers of human iPSC single-cell survival; hiPSC single-cell survival, ATPlite luminescence; 100% = ROCK inhibitor wells, 0% = DMSO; survival enhancement, % at 20 µM; 360,000 compounds, 0.044% hits; AID 602274; in the data active = survival enhancement above about 18%;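 also: cells exposed to compounds for 16 hours before the ATP read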
Yeast superoxide: lowers age-related superoxide in aged yeast cells; S. cerevisiae aged cells, superoxide DHE fluorescence; hits give low values; superoxide response (% of plate mean), % at 10 µM; 330,000 compounds, 0.18% hits; AID 2690;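 active = superoxide response under a set limit, about three screen SD below normal, cut at about 65% in these data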;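 also: yeast aged for seven days with compound at 30 °C before DHE staining; 100% = average MFI of all compound-treated wells on the plate with controls excluded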
Active calls of the source: *; / = no result given.

SMILES | Fh CTSL1 inh | V-ATPase pH | iPSC survival up | Yeast superoxide
CCOC(=O)CCn1c(CC(=O)OCC)nc2ccccc21 | -1.5 | 5.0 | -2.9 | 102.6
CCOC(=O)c1[nH]c2ccc(OC)cc2c1NC(=O)CCN1CCSCC1 | -3.2 | -1.9 | -0.1 | 91.4
O=C(C(O)c1ccc(Br)cc1)N1CCC(Nc2ccc3[nH]ncc3c2)CC1 (stereo not given) | / | / | 111.0* | /
CC(C)(C)OC(=O)N[C@@H](Cc1ccccc1)c1nnc(S(=O)(=O)Cc2cccc(F)c2)o1 | 31.5* | / | / | 88.1
N#Cc1cc2ccccc2n2nnnc12 | -0.6 | -0.7 | 0.5 | 97.0
COc1ccc(C)cc1NC(=O)c1cc2ccccc2o1 | 33.3* | -3.9 | 1.8 | 97.1
CC(C)(C)Nc1nc(SCc2ccccc2)nc(N2CCOCC2)n1 | 18.6* | 5.2 | 6.6 | 102.1
Cc1ccc(NC2=C/C(=N\S(=O)(=O)c3cccs3)c3ccccc3C2=O)c(C)c1 | 88.2* | -0.5 | -5.1 | 98.9
COc1ccc(CSC2=NCCN2)cc1Cl | 1.7 | -1.2 | 3.3 | 113.5
O=c1[nH]c(Nc2ccccc2)cc2ccccc12 | 104.6* | -2.7 | -4.3 | 185.7
C#CCOCCOCCOCCNc1nc(N2CCN(C(=O)CCCCCCCCCCNC(=O)Cn3cc(CCCCCN)nn3)CC2)nc(N2CCN(C(=O)CCCCCCCCCCNC(=O)Cn3cc(C[C@@H](C)O)nn3)CC2)n1 | -1.9 | 8.6* | 0.3 | 101.0
CCn1cc(CNC(=O)/C=C/c2ccc([N+](=O)[O-])cc2)cn1 | 1.6 | 3.6 | 0.8 | 108.8
C/C(=N\NC(=O)c1ccc(N2CCCC2=O)cc1)c1ccncc1 | 1.0 | 2.1 | 1.7 | 96.5
CC1(c2ccccc2)NC(=O)N(CC(=O)Nc2ccccc2N2CCCC2)C1=O (stereo not given) | 18.4* | -6.6 | -0.2 | 108.1
NS(=O)(=O)c1cc(C(=O)Nc2ccc3c(c2)CCC3)ccc1Cl | 1.4 | -2.8 | -0.1 | 97.4
C#CCOc1c(Cl)cc(/C=N/NC(N)=S)cc1OCC | 79.8* | -2.7 | 1.4 | 102.8
COC(=O)c1[nH]c2ccccc2c1NC(=O)CCN1CCSCC1 | 0.7 | 0.3 | 26.0* | 115.2
C/C=C/C(=O)N1CC2(CC(c3cccc(NC(=O)/C(C)=C/C)c3)=NO2)C[C@H]1C(N)=O (stereo not given in full) | 18.5* | 1.1 | -1.3 | 100.6
CCOC(=O)c1c(C)c(C(=O)Nc2ccccc2)c(C)n1CC | -0.6 | 20.1* | -0.2 | 97.8
CC(C)C12CN3CC(C(C)C)(CN(C1)C3c1ccc3c(c1)OCO3)C2=O (stereo not given) | 2.8 | -1.5 | 0.6 | 96.2
Cc1ncsc1CCOC(=O)c1ccc(N2CCOCC2)c([N+](=O)[O-])c1 | 7.3 | 2.2 | 1.6 | 102.3
CC(=O)N(/N=C1\Sc2ccccc2C1=O)c1ccccc1C | 87.1* | 1.5 | -1.2 | 84.5
CC(=O)c1cccc(-c2ccc3c(=O)[nH]c(Nc4ccccc4)cc3c2)c1 | 85.3* | -3.2 | -1.2 | 120.1
Cc1cccc(NC2=C/C(=N/S(=O)(=O)c3cccs3)c3ccccc3C2=O)c1 | 53.9* | -3.0 | -3.4 | 103.1
Cc1c(NC(=O)c2cc(C3CC3)on2)c(=O)n(-c2ccccc2)n1C | 42.0* | 1.9 | -4.1 | 93.8
SMILES | Fh CTSL1 inh | V-ATPase pH | iPSC survival up | Yeast superoxide
Oc1oc(-c2ccccc2)nc1/C=N/c1ccccn1 | 71.3* | -0.8 | -1.3 | 91.3
CC(C(=O)Nc1ccccc1Br)N1c2cccc3cccc(c23)S1(=O)=O (stereo not given) | 0.4 | -0.2 | 2.0 | 107.2
COc1ccc(NC(=O)c2nc(SC)ncc2Cl)cc1 | -3.9 | -3.7 | -0.1 | 109.2
COc1cccc(C2CC(=O)N3CN(c4cccc(Cl)c4C)CSC3=C2C#N)c1OC (stereo not given) | 2.9 | 1.5 | 27.1* | 87.0
CCCC(NC(=O)CCl)c1ccccc1 (stereo not given) | 22.3* | -0.4 | -1.2 | 97.8
Cc1cc(O)c(NC(=O)c2ccc(Br)o2)cc1C | -2.9 | 14.2* | -0.5 | 94.0
CC(=O)NC(Cc1ccccc1)C(=O)OCC(=O)c1ccc(F)cc1 (stereo not given) | 0.0 | 0.1 | -2.4 | 92.8
CC1CN(C(=O)c2cccn(Cc3c(Cl)cccc3Cl)c2=O)CC(C)O1 (stereo not given) | 0.0 | -0.5 | -0.4 | 95.0
O=C1C(Nc2ccc(O)cc2)=C/C(=N/S(=O)(=O)c2cccs2)c2ccccc21 | / | 3.5 | -4.6 | /
C=CCN1CN(S(=O)(=O)c2cccc(Cl)c2)c2nc3ccccc3nc21 | 16.8* | -3.9 | 0.7 | 117.8
COc1ccc(NC(=O)CN(C)C(=O)/C=C/c2cn(-c3ccccc3)nc2-c2ccc(F)cc2)cc1 | 1.3 | -1.0 | 0.7 | 91.6
CCn1c(=O)c2sccc2n(Cc2cccc(C)c2)c1=O | 1.2 | -0.8 | 1.0 | 101.0
CC(=O)N(/N=C1\Sc2ccccc2C1=O)c1ccc(C)cc1C | 7.3 | -1.3 | -5.2 | 97.2
NC(=S)N/N=C/c1cccc(/C=N/NC(N)=S)c1 | 18.1* | 2.4 | 0.6 | 82.2
CCOC(=O)c1[nH]c(C)c(C(=O)Nc2cc(OC)ccc2OC)c1C | 0.7 | -3.4 | 0.6 | 100.3
O=C1OCCN1C(=O)[C@H]1[C@H](c2ccc(F)cc2)C(c2ccc(F)cc2)=NN1c1ccc(Br)cc1 | -1.1 | 3.7 | -2.5 | 45.0*
COc1cc(C(=O)Nc2c(C)cc(C)cc2C)c([N+](=O)[O-])cc1OC | 21.8* | -0.6 | -2.2 | 82.1
CNc1nc(SCc2ccccc2)nc(N2CCOCC2)n1 | 0.8 | -4.5 | 7.7 | 101.7
Cc1nn(-c2ccccc2)c(N2CCCC2)c1/C=C1\N=C(c2ccccc2)OC1=O | 56.1* | -4.4 | -0.8 | 93.0
COc1ccc(C(=O)CC(Nc2ccc([N+](=O)[O-])cc2)c2ccc(OC)cc2)cc1 (stereo not given) | 1.6 | -5.0 | -3.3 | 93.3
COc1ccccc1NC(=O)CN1CCN(c2ccc(F)cc2)CC1 | / | -1.2 | 0.1 | /
CC1CCC(NC(=O)C2CCN(S(=O)(=O)c3ccc4nc5c(c(C(=O)O)c4c3)CC(C)CC5)CC2)CC1 (stereo not given) | 19.1* | 3.8 | 1.2 | 93.4
CCC(CC)C(=O)Nc1nnc(SCC(=O)NC2CC2)s1 | -3.7 | 3.2 | 1.4 | 93.4
COc1cc(C(O)c2nc(-c3cccc(NC(C)=O)c3)cs2)ccc1F (stereo not given) | / | / | 2.6 | /
NC(=S)N/N=C/c1ccccc1OCCSc1ccc(Cl)cc1 | 24.6* | 4.5 | -3.0 | 102.1
SMILES | Fh CTSL1 inh | V-ATPase pH | iPSC survival up | Yeast superoxide
CC1=C(C(=O)OCCc2ccccc2)C(c2ccsc2)NC(=O)N1C (stereo not given) | 5.1 | 22.8* | 2.8 | 102.4
COc1ccc(C(O)Cn2ccsc2=NC(C)=O)cc1 (stereo not given) | 1.6 | -3.9 | -0.9 | 95.7
O=C(CNS(=O)(=O)c1ccccc1)OCC(=O)c1c[nH]c2ccccc12 | / | -4.4 | 0.2 | 88.1
CC(c1ccon1)N(C)C(=O)CCc1nnc(CCCCc2ccccc2)o1 (stereo not given) | 1.9 | 1.0 | 0.1 | 96.1
O=C1CCCc2nc3c(cc21)C(O)Oc1c-3ccc2ccccc12 (stereo not given) | -5.0 | -2.0 | 0.3 | 119.5
COCCN(CCOC)S(=O)(=O)c1ccc(C(=O)Nc2nc(C)c(C(C)=O)s2)cc1 | 20.0* | -3.0 | -0.2 | 99.0
CCCCNC1c2ccccc2C(=O)N1Cc1ccccc1 (stereo not given) | -8.8 | 16.9* | -0.7 | 102.8
NC(=O)CC(NC(=O)c1ccccc1)C(=O)O (stereo not given) | -2.3 | -2.1 | 20.5* | 103.5
O=C(CN1CCc2ccccc2C1)Nc1ccccc1Cl | -0.7 | 2.9 | -0.3 | 103.0
